Screening results from PubChem.
An excerpt weighted towards active compounds, which were near 31% of everything screened.
CYP2C9 act: CYP2C9 (human) activation; recombinant CYP2C9, luciferin-H conversion, luminescence; stronger effect = higher value; factor 1 = untreated enzyme, 0 = blocked; activation factor at 5 µM; hit rate 1.4% among 96,000; P11712;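 active = activation factor of 2 or more for CYP2C9 at a 5 µM dose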;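 also: 0 = sulfaphenazole-blocked wells and 1 = vehicle-only wells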
CYP2C9 inh: blocks human cytochrome P450 2C9; P11712; CYP2C9 Supersomes, luciferin-H conversion, luminescence; inhibition, % at 5 µM; hit rate 20% among 96,000;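 active = blocking of liver enzyme CYP2C9 beyond about 50% at 5 µM, limit read from the data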
PLAP activator: activates human placental alkaline phosphatase | P05187 | purified PLAP enzyme, luminescent substrate read-out; stronger effect = higher value | activation fold at 20 µM | hit rate 1.2% among 96,000 | AID 696; in the data active = activation fold above about 2
CYP2C19 activ: increases human CYP2C19 enzyme activity. P33261. recombinant CYP2C19, luciferin-H EGE luminescence; stronger effect = higher value; 0 = fully inhibited enzyme, 1 = untreated enzyme. activation factor at 5 µM. 96,000 tested, under 10 active. AID 1025;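 active = activation factor of at least 2 at 5 µM in the primary screen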;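 also: 0 = wells with 2.5 mM tranylcypromine and 1 = vehicle-only wells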
Target sequence (P33261 whole entry, looked up): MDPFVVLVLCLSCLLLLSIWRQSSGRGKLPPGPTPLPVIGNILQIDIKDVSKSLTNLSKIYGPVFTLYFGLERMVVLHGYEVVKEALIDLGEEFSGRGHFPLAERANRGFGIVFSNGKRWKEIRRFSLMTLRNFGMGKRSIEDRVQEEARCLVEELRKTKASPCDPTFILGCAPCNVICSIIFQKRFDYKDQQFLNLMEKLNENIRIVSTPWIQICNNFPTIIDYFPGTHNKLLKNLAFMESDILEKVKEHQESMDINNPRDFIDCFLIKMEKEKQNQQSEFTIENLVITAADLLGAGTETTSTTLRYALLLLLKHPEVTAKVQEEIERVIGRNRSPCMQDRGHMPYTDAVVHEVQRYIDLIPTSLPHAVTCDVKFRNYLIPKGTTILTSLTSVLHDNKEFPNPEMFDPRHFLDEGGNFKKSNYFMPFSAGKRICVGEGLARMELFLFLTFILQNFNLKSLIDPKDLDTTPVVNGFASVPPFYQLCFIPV
CYP2C19 inhib: inhibitors of human CYP2C19 | P33261 | CYP2C19 Supersomes, luciferin-H EGE luminescence, 30 min | inhibition, % at 5 µM | hit rate 21% among 96,000;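 active = CYP2C19 inhibition above a set limit at 5 µM in the primary screen, cut at about 50% in these data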;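 also: plate controls were negative control wells for no effect and 2.5 mM tranylcypromine positive control for full effect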
An asterisk follows results filed as active; . = not tested or not shown.

SMILES	CYP2C9 act	CYP2C9 inh	PLAP activator	CYP2C19 activ	CYP2C19 inhib
CCN(CC)CC(=O)NCC1(c2ccccc2)CCOCC1	0.8	22	0.9	1	-2
Cc1ccc(C)c(OCCCCCn2ccnc2)c1	0	100*	1.1	0	100*
COCc1cc(=O)[nH]c(/N=C(\N)Nc2cccc(C)c2)n1	1	0	2.4*	1	-5
CN(CC(=O)O/N=C(\N)c1ccc([N+](=O)[O-])cc1)S(=O)(=O)c1ccccc1	1.1	-5	0.7	0.9	14
CCOc1ccc(N(CC(N)=O)S(=O)(=O)c2ccc(F)cc2)cc1	0.9	12	1	0.6	37
CC(C)C1Cc2c(sc3[nH]c(=S)n(Cc4ccccc4)c(=O)c23)CO1 (centres undefined)	0.2	77*	1.6	1	4
OC(CC1CC12c1ccccc1-c1ncccc12)(c1ccccc1)c1ccccc1 (centres undefined)	0	97*	1.5	0.1	92*
Cc1ccc(S(=O)(=O)NCCCN(C)C)cc1	1.1	-14	1	1.2	-23
CCCN=Cc1sc2ccc(OCC)cc2c1O	1.5	-52	0.9	0.3	69*
CC(=O)Nc1ccc(S(=O)(=O)Nc2ncccn2)cc1	1	-1	0.8	1	4
O=C(COc1ccc([N+](=O)[O-])cc1)NCc1ccccc1	0.8	16	1.1	.	.
Cc1ccc(S(=O)(=O)N2CCN(S(=O)(=O)N3CCOCC3)CC2)cc1C	1.1	-6	1	0.5	50*
Cc1ccc2c(c1)c1c3n2CCN(C(=O)C2CC2)C3CCC1 (centres undefined)	0.5	50*	1.4	0.6	42
CSC1=NCCN1C(=O)c1c(-c2ccccc2Cl)noc1C	0.8	18	1.1	0.3	71*
COC(=O)c1ccc(Oc2coc3cc(OCc4cnn(-c5ccccc5)c4)ccc3c2=O)cc1	0.9	10	1	0.9	11
CC(NC(=O)C1(C)CC1(Br)Br)C(C)(C)C (centres undefined)	1	-3	0.8	0.9	6
Cc1ccc(-c2nn3c(C)nnc3c3ccccc23)cc1S(=O)(=O)NC(C)c1ccccc1 (centres undefined)	0.3	73*	1.3	0.5	50*
Cc1cccc(C)c1NC(=O)CN1C(=O)S/C(=C\c2cccn2-c2cccc(C(=O)O)c2)C1=O	0.1	86*	1.6	1	3
CC(C)NS(=O)(=O)c1ccc(CCC(=O)NCc2ccco2)cc1	0.8	20	1.1	0.7	30
COC(=O)c1ccccc1NC(=O)COC(C)=O	1	-3	1	0.8	15
COc1ccccc1NS(=O)(=O)c1ccc(NC(=O)CCNC(=O)c2ccco2)cc1	1	1	1.1	0.9	12
CC(=O)Nc1ccc(S(=O)(=O)N2CCN(C(=O)CCC3CCCC3)CC2)cc1	0.9	12	1.1	1	-3
CN(C)C(/C=C/Nc1ccccc1F)=C(C#N)C#N	0.5	50	0.9	0.8	19
Cc1csc(SCC(=O)Nc2c(C)n(C)n(-c3ccccc3)c2=O)n1	1	1	1.1	1	1
Cc1ccc(C(=O)N/C(=C\c2sccc2C)C(=O)NCc2ccco2)cc1	0.7	34	1.1	0.8	18
SMILES	CYP2C9 act	CYP2C9 inh	PLAP activator	CYP2C19 activ	CYP2C19 inhib
Oc1ccc(-c2n[nH]c(=S)n2Cc2ccco2)cc1	0.3	68*	0.9	0.7	31
CCOC(=O)c1cc(C)n(-c2ccc(OC)c(OC)c2)c1C	0.4	63*	1.7	0.1	88*
CCC(C)NCCOCCOc1ccc(F)cc1 (centres undefined)	1	1	1	1.1	-15
Cc1ccc(-c2noc(CN3C(C)CCCC3C)n2)cc1 (centres undefined)	0.6	36	1.6	0.5	51*
Cc1ccc(SCCNC(=O)c2ccc(C)c([N+](=O)[O-])c2)cc1	0.5	47	0.5	0.5	51*
CCOC(=O)CC1C(=O)NCCN1C(=O)NC1CCCCC1 (centres undefined)	0.7	27	1	1	-3
O=C(CCCn1c(=S)[nH]c2ccccc2c1=O)NCc1ccco1	1.1	-11	1.1	0.9	7
O=C(NN1C(=O)c2ccccc2NC1c1ccccc1OCc1ccccc1)c1ccncc1 (centres undefined)	0.7	33	1.3	0.5	49
COC(=O)C1=C(C)N(c2ccc(F)c(Cl)c2)C(=O)C1	0.5	52*	1.3	0.6	41
CCOc1ccc(OCc2cccc(C(=O)N3CCCC3)c2)cc1	0.3	66*	1.2	0.6	40
CC[n+]1c(P(=O)([O-])c2ccccc2)[nH]c2ccccc21	1.1	-14	1	1.2	-16
O=C(/C=C\Nc1ccc2c(c1)OCO2)c1ccccn1	0.7	31	1	0.4	57*
COc1ccc(-c2cc(=Nc3ccc(C)cc3)c3ccccc3o2)cc1	0.5	53*	1.1	0.7	34
COCCCn1c(SCC(=O)Nc2ccc(C(C)=O)cc2)nc2ccccc2c1=O	0.3	71*	1	0	99*
COc1ccc(N(CC(=O)Nc2ccc3c(c2)OCO3)S(=O)(=O)c2ccccc2)c(OC)c1	0	99*	1.6	0	99*
C/C=C(\C)CN1CCN(c2ccc(C)cc2)CC1	1	-1	0.8	0.1	86*
O=C(NCc1ccco1)/C(=C/c1cccnc1)NC(=O)c1cccc(Br)c1	1	-1	1	1	-4
Cc1ccc(S(=O)(=O)N=Nc2c(O)[nH]c3ccccc23)cc1C	0.8	17	1.2	1	1
O=C(C1CCCN1S(=O)(=O)c1cccc2cccnc12)N1CCc2ccccc2C1 (centres undefined)	0.8	15	1	0.8	20
O=C(c1ccc(C(=O)N2CCCc3ccccc32)nc1)N1CCCc2ccccc21	0.9	11	1	0.9	12
CNc1c([N+](=O)[O-])cnn1-c1ccccc1Cl	0.8	24	1	0.8	16
COc1ccccc1N1CCN(C(=O)c2sc3nc(-c4ccc(F)cc4)cn3c2C)CC1	0.5	50*	1.4	0.8	15
COc1ccc(S(=O)(=O)N2CCN(C(=O)c3c(C)nn(-c4ccccc4)c3Cl)CC2)cc1	0.1	90*	1.8	0.1	88*
CC(=O)C1=C(O)C(=O)N(CCCO)C1c1ccccc1 (centres undefined)	1.4	-43	0.8	1	-3
CCCCOc1ccc(OCCNS(=O)(=O)N(C)C)cc1	0.6	40	0.8	0.5	54*
Cc1nc(-c2ccccc2)nc2[nH]ccc(=O)c12	0.7	28	1	0.7	30
O=C(Nc1ccc(S(=O)(=O)N2CCc3ccccc32)cc1)c1ccc2c(c1)OCO2	0.6	40	0.7	0.8	19
Cc1ccc(S(=O)(=O)Cc2ccc(C(=O)N3CCN(c4cc(C)ccc4C)CC3)o2)cc1	0.9	6	0.9	1	-2
